We go through 13 molecules from article PMC12864922, “TDP-43 directly inhibits mRNA accumulation in neurites through modulation of mRNA stability”.

Over roughly 9,900 sequences, “r (bound/input frequency ratio)” has its median near 0.7; the highest 2% begin near 6.5. The sample holds the highest values, similar sequences and a random draw of the others, so the mix is not that of the screen.

Sequences and labels used below:
B1: ENSMUSG00000028439.291|Fam219a|94:98 (ssRNA)
RNA: GGGAGUUCUACAGUCCGACGAUCGCUUCGAUAUCCGCAUGCUAGUGUCUCUCCUUCAGGCGCCCCACAUGCCAGCAUUUCCACCCUCUGGAUUCUCCUCACAUGUCACUCUCCAGGUGCCGGGGCCUAGAGUGGGCCACACAGAAGGAGGAGUGGGGCUGUUGGCUUAGGAAGGGAAGCGCCUCUCUGUACACCACAACCAGGAGCUGCCCACUCCCCACACCUCCAGCCCAGCUUACCUCCCCCUAGUACAGAGAUCCUAAUUAGAUAAGAAAAUGCCAAGGGAGGCAAGCCAGAGAAAGCACUCUUGCGGUCGCACUAGUGUGGAAUUCUCGGGUGUCAAGG
B2: ENSMUSG00000090935.679|Synj2bp (ssRNA)
RNA: GGGAGUUCUACAGUCCGACGAUCGCUUCGAUAUCCGCAUGCUAUGAACCUUGAGAUUCACCACUGUCAGGAGCUCUCUCUCUCUGCUUAGAAUCAUCCAGACAGCGGGCUGGUCAGCCCACAUUAAAUAAGAACAUGUGGGACUAGAAUUCAGUCAACAAUGACAUGUUUCAUCAGGUGGUUAAAAUGUACAGAUUCUGUUGGAAAUGUUCCAUGGUAUUUCAAUAGCCAGAAUGAAGAACUGGGCUAAGUCCAGAGCUCUGCUCUCUGAGCAUCUGCCCCAGAUACAGAGGCAGAGUAUGAACUCUUGCGGUCGCACUAGUGUGGAAUUCUCGGGUGUCAAGG
B3: ENSMUSG00000043670.52|Diras1|235:240 (ssRNA)
RNA: GGGAGUUCUACAGUCCGACGAUCGCUUCGAUAUCCGCAUGCUACACCAGCCUACAGUAAGGUUGGGCUCCAUCCCUGCCUCUUCACACCUCCAUAGCUUCAUCCUUUGCAGACCUCUCCCUCUAUAUCUCUUUGCUCCCCCACCCCCAUUCUAUCUGCACCCCACAACCACACACUGGAGGUUUGAUCCCUGUGGAUCUGAAAACAGGGACCUGGCUAAGGAACUGCUCAUCCCAGUCAGGCCCAGAGAGGUUACCUUGCCUCUCCAUCUCUGUCCCACACACCCCAGCCAUGCCCACUGUCCCUCUUGCGGUCGCACUAGUGUGGAAUUCUCGGGUGUCAAGG
B4: ENSMUSG00000029028.191|Lrrc47 (ssRNA)
RNA: GGGAGUUCUACAGUCCGACGAUCGCUUCGAUAUCCGCAUGCUACCCAUCUCUGUGCAUCCUGACUGCGCACAUCCCAUCUCCGCAUGUGUACGCAUCUGUACCAGCACACAGCUGCCAUCCCUCGAGCCACAGUGCCUGGUCCUAAGGACCCAGCAGCUGCACAGAGGACUUGGUGGCCCCGUGCCUUGCCAUCUGGCUGAGAAGAGAACCAGACCCUCAGCCUUCCCCCUCGACACCUUCUCGUUGGUGACCUCUGACCUUAAAGGACCAUUUCUACCUUCUGUAAAAGAACACCUGUUUGGCUCUUGCGGUCGCACUAGUGUGGAAUUCUCGGGUGUCAAGG
B5: ENSMUSG00000061578.1057|Ksr2 (ssRNA)
RNA: GGGAGUUCUACAGUCCGACGAUCGCUUCGAUAUCCGCAUGCUAUGUGAAAGUCUGAUGACUCAAAUCAAAGUUUGGUUUUUCUUUUCUACUACUCUGAAGGAAAAUCUCAGCUUGGCUAUUUCUUCAUGUUUUAAAAAUGUCUUGACUUCUCUCAGCAACCAACUUCAGGUGCCAGGAUAUGAGAUGCUAAGGUUCAGGGGUGGUGGAGGUGAUUCUAUCCAGUGGCCAGCAAUACCCAAAAGCAGCCAACCAUGAAAAUAGAGGUUUGUAAUGUACAGAAGGCUGGGGGAGCUUUCAGGGGUCUCUUGCGGUCGCACUAGUGUGGAAUUCUCGGGUGUCAAGG
B6: ENSMUSG00000043670.174|Diras1 (ssRNA)
RNA: GGGAGUUCUACAGUCCGACGAUCGCUUCGAUAUCCGCAUGCUACAGCAAAGUCCCUGUGUGCGGUGAUAGGACUAGUGGCUGCUGCCCUAGGGCUCUGACAGAAUCUGAGCCUCUUUGCUGGUCAUGUGUACUCUGGAGACUGUCCCCCAUGUCUGCCCUGAGUUACGGAGCCCCUGUGGUAUCUGCGAGACUGUCCAGGAGACUUGAGUGGCUCCUGGGCCUGUGUCCCACCCAGAUGAGGGUGACUUAGAAUUCUGUGUUUAUGUGCCUGUGUGUGUGGAUGGGUGUGUGUCUGUCUUGGGCUCUUGCGGUCGCACUAGUGUGGAAUUCUCGGGUGUCAAGG
B7: ENSMUSG00000029636.81|Wasf3|153:157 (ssRNA)
RNA: GGGAGUUCUACAGUCCGACGAUCGCUUCGAUAUCCGCAUGCUAUGAUGUCUUCCAACCAGUGGGUGAUACGUUUUCCUGUUUCUUCCCUUUGCAAAUUGAAUUCCAGGUAGAUAUGGUUGUAGAGGGGAAAGUUUAACAAAUCAGAAUGAAAUGUUUGUCUGUUUGCACACUGGGCCUGGUGGCCUCCAAGGAAAACACAACGAUCGUUUGCUUUCUCUAUCUUGGCGCUUGCAACCGAGAGCGGCCAUUUUUAUGAGGGGAGCCCUGUGGGUACUCAUGUGGAAAGUGCCCACUGACUUUGGCUCUUGCGGUCGCACUAGUGUGGAAUUCUCGGGUGUCAAGG
B8: ENSMUSG00000029028.64|Lrrc47 (ssRNA)
RNA: GGGAGUUCUACAGUCCGACGAUCGCUUCGAUAUCCGCAUGCUAUGGGUAUGCUGUAGAUGUCUGUGUAGGUGUGGAUAUGCUGUAGGUAUCUGGGUGUGCUGUAGGUGUCUGUGUGGGUGUGGGUGUGCUGUGGGUGUCUGUGUGGGUGUGCUGUAGGUGUCUGUAGGUGUGGGUAUGCUGCAGGUGUGGGUGUGCUGUAGAUCUCUAUAGGUGUGGGUGUGCUGUAGGGGUCUGUGUGGGUAUAGGUGUGGGUGUGCUGUAGAUUCUGUGUAACUGGUUCUUUGCUGUUUCUCUGGGUGUUUCUCUUGCGGUCGCACUAGUGUGGAAUUCUCGGGUGUCAAGG
B9: ENSMUSG00000058297.508|Spock2 (ssRNA)
RNA: GGGAGUUCUACAGUCCGACGAUCGCUUCGAUAUCCGCAUGCUAUAGCCUGGGAGUUCUGGCAGGAGGCAAAGUUGGUGAGAGUCCUGGGACAUCUUACCCCCAGUGUUCCACAGGAGUCGUGACCACGUGUGAUGGGUGGGCACAGGUCUGCCUUGCUCCAGCCCCCUCCCUUGGUUUCUGUUGGUACCCAUUUGGCUUUUAUCUGCUUUCUGCUUCACCACUAAGUGCGUAGGUGGGGUCUUUUGAUAUCGGCUCCCCAAAGCCCAAGCCCACAGCCCUAGGAGAGAACCAGGGGCCCAUCUCUCUUGCGGUCGCACUAGUGUGGAAUUCUCGGGUGUCAAGG
B10: ENSMUSG00000031028.667|Tub|229:233 (ssRNA)
RNA: GGGAGUUCUACAGUCCGACGAUCGCUUCGAUAUCCGCAUGCUAAGGACAGGCAAAAUUUCUCUAGCUGAGAGCACACUUAGCCAGUUUUCACGCCUAGAACAUAUAUGUCGAUUUGCACAUGAUUGUCUUUUCCUAUUUUGGAGUGGUCAGACAUUUUAUUUUUGUUCAAAAUUAUCUGGAGUUUUAGACAAACUUGCAAAACUGUGCUUUUAUUAAGUGACUUUUUGAAUAAACUUUUUGGUAUUCUGAAGCAAAUGUAUUUAUUUAUUGCAUACUGCAAUGACAAACUUGGUAUUUUCCCACUCUUGCGGUCGCACUAGUGUGGAAUUCUCGGGUGUCAAGG
B11: ENSMUSG00000058297.445|Spock2|189:193 (ssRNA)
RNA: GGGAGUUCUACAGUCCGACGAUCGCUUCGAUAUCCGCAUGCUAUGGUGGGGCUGAAGGUUCCCAAGUAGCUUCUAGUUAAGCAAGCUUCGUGUUUCCUCAGGAGCAAGGUCACACAGGUCAGAUUAUUGUCGGUCCUGCGGGCCUCAUCCUUGAAUAAGCUGCCUGCCCAGUUCCUCCAUCCGUGUUCCUGCCUGCUCCCGUUCCCUUGUUGCGGGCAGGAGAGGUAGGGCACACAUGGAAAGAGUUCAACCAAAUUACGGCAGCACCACAUCUUGCCGAGCCCUGGAGCUGCCCUACUAAGACUCUUGCGGUCGCACUAGUGUGGAAUUCUCGGGUGUCAAGG
B12: ENSMUSG00000028439.22|Fam219a|136:142 (ssRNA)
RNA: GGGAGUUCUACAGUCCGACGAUCGCUUCGAUAUCCGCAUGCUACGCUGACCUGGGCCCGGUGGGAUGCAGCAGGAGAGACCCCUACCCUGCUGGUCCACUGGUCCCCAGCCCCGCGCCUCUUAGAGCCGCCAACCUCGUAACAGUCAUUGCUUCCUCCUAUGGUAGGACGUGUACCUCACACACAUCAAGGAGCCGGAGAAACCAAAACCGGGUCUGUCUCCAGCCCCGGGGCUGAGGAGGGGUGGGCACUGUUUGUUCGGUUACUUGGGGGGAACCACACCCAAGCACCCUGCCACCUCUCCCUCUUGCGGUCGCACUAGUGUGGAAUUCUCGGGUGUCAAGG
B13: ENSMUSG00000061578.153|Ksr2|12:16;34:49;85:89 (ssRNA)
RNA: GGGAGUUCUACAGUCCGACGAUCGCUUCGAUAUCCGCAUGCUAGACGGUCCUGGCAUACCAUGAUGGGUUACAUGGCACACACACACACACAAACUGUUUACAAUGGUCUCCCUGCCUCUCACGGGCACACAUCCAGGAGAAUGCACAUAGAGAGGUUCUGUGGUCUCUGCUGUCGCCUGGUGCUGAAUCCUGAGUGGUUUCCCCACUGAGGACCCUGUGACCCUGUGACCCUUGGCCCCUCCCUUAUUGUGCACACUCAGCACCCCAUCUUCCAAGCCUUUCUUCAUCCCCCACCUUCUUUUCUCUUGCGGUCGCACUAGUGUGGAAUUCUCGGGUGUCAAGG

Chain of TDP-43 (Q13148 whole entry): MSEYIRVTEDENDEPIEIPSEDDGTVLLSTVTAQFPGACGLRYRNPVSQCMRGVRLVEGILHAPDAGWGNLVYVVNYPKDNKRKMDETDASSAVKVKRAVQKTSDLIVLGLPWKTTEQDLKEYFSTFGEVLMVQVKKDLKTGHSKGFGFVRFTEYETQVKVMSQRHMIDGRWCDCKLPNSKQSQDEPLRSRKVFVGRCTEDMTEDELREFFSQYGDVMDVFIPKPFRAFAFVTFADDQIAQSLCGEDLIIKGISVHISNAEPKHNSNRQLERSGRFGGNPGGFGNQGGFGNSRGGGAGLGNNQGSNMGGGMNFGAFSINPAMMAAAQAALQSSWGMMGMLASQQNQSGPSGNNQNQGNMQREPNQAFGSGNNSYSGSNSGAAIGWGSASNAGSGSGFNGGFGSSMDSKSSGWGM

For this assay, the target named is TDP-43 (Homo sapiens, UniProt Q13148 1-414). As to the kind of experiment: RNA Bind-n-Seq with designed 260-mer pool; 25 mM Tris-HCl, 150 mM KCl, 3 mM MgCl2, BSA (printed 500 mg/mL), 20 units/mL SUPERase IN; pH not stated; 500 nM RNA pool, 1 h, 4 C; TDP-43 5, 50, 500 nM; high values mean tight binding. The note with it: protein: recombinant; tags: SBP (GST cleaved off with PreScission; pGEX-GST-SBP). In short, it runs like this:
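Binding (R) is the ratio of each oligo's mapped-read-normalized abundance in the bound fraction to its abundance in the input. To obtain it, SBP-tagged recombinant TDP-43 (5, 50 or 500 nM) on streptavidin beads was incubated with 500 nM of an in vitro-transcribed 260-nt 3′ UTR oligo pool for 1 h at 4 °C in 25 mM Tris-HCl, 150 mM KCl, 3 mM MgCl2, BSA and SUPERase IN. The RNA retained after washing was released with biotin, then reverse transcribed, amplified by PCR and sequenced.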
On to B1, for which the binding signal is 0.63 R (bound/input frequency ratio).
In the case of B2 it was 0.733 R (bound/input frequency ratio); in that of B3, 2.23 R (bound/input frequency ratio); in that of B4, 0.696 R (bound/input frequency ratio).
With B5, the binding signal was 0.83 R (bound/input frequency ratio).
For the molecule B6, the binding signal was 5.89 R (bound/input frequency ratio).
Take B7: the binding signal is 5.11 R (bound/input frequency ratio).
In the case of B8, the binding signal is 5.28 R (bound/input frequency ratio).
With B9, the binding signal is 0.768 R (bound/input frequency ratio).
In the case of B10, the binding signal was 0.0728 R (bound/input frequency ratio).
Regarding B11, the binding signal was 0.0933 R (bound/input frequency ratio).
As to B12, the binding signal is 0.559 R (bound/input frequency ratio).
For the molecule B13, the binding signal was 1.47 R (bound/input frequency ratio).
